Data from PubChem BioAssay (NCATS).
Activity calls are given as the source filed them. Calls come from the whole dose curve; as a rule, active = well fitted inhibition curve with a large enough effect; inconclusive = small, poorly fitted or top-dose-only effect; inactive = no such curve, though single readings can be large or run the other way.

These compounds were tested against Single-stranded DNA cytosine deaminase (Homo sapiens) (UniProt Q9GZX7) (assay: Validation qHTS assay for inhibitors of Activation Induced Cytidine Deaminase (AID): AID signal (AID 1347429)). Settings: Recombinant AID, FRET ssDNA deamination with UDG, fluorescence; series mostly up to 115 µM; activity change, negative = inhibition: at the top concentration.
Excerpt: Assay Provider (PI) Patricia Gearhart Ph.D. National Institute on Aging National Institute of Health (NIH), Bethesda, MD Assay Provider (PI) Rahul Kohli Ph.D. Perelman School of Medicine University of Pennsylvania, Philadelphia, PA Activation-Induced Deaminase (AID) is a cytosine deaminase which converts cytosine into uracil within stretches of ssDNA. The presence of uracil in DNA initiates a cascade of mutagenic DNA repair to introduce point mutations and DNA double strand breaks. Specific targeting of AID to the immunoglobulin heavy chain loci (Igh) promotes mutagenesis in the antibody variable region for somatic hypermutation (SHM) or switch regions leading to class switch recombination (CSR). However, AID also plays a role in accumulating unnecessary mutations across the genome. Mis-targeting of AID results in the initiation of tumor development and leads to greater drug resistance among cancer cells when continually expressed. To identify an AID inhibitor, a small molecule library will be screened in collaboration with NCATS core facility at NIH. To confirm biological function, inhibitors will be examined in an in vitro murine B-cell activation assay and subsequent secondary validation screens. Top molecules will be further screened to identify inhibitory efficacy against a wild type primary splenocytes assay. Using these approaches, we hope to identify a small molecule with great efficacy and low toxicity for use as a molecular probe to further characterize AID's intricacies, or even as a therapeutic. A FRET based analysis of cytosine deamination, was developed to identify potential inhibitors of AID catalytic activity. This screen has two signal output, Read 1 evaluates the AID inhibition response. The second readout (Read 2) evaluates UDG response and is uses as a counterscreen to exclude false positive inhibitors. Inhibition in AID and inactivity in the UDG signal is the desired outcome for this assay.
PROTOCOL TABLE SEQUENCE No. (e.g., 1, 2, 3, etc.); […] (e.g., Cells, Incubation, Reagent, etc.); VALUE; DESCRIPTION 1a; Reagent; 3 uL; [4/3x] […] 250 nM DJC20 / 250 nM DJC23 [Substrate] 5; Time; 4 hr; incubation at room temperature 6; Reagent; 4 uL; [2x] 250 mM NaOH 7; Time; 15 sec; centrifuge at 1000 rpm 8; Time; 30 min; incubation at room temperature 9a; Detection; fluorescence (Read 1: AID); EnVision (PerkinElmer) plate reader, 540 excitation and 590 emission filters 9b; Detection; fluorescence (Read 2: UDG); EnVision (PerkinElmer) plate reader, 560 excitation and 665 emission filters NOTES (numbers refer to sequence above) 1a; Reagents were dispensed in a medium-binding black solid-bottom Greiner plates (789176F) using a BioRptr liquid dispenser. Dispense 3 uL of [4/3x] 1 uM AID (provided by Kohli lab) and [4/3x] 2 U/mL UDG (NEB M0280L) into columns 1, 2, 5 to 48. 1b; Dispense 3 uL of [4/3x] 2 U/mL UDG into column 3. 1c; Dispense 3 uL of [4/3x] 1 uM AID into column 4. 2a; Compound ([…] [uM] (0.64; 3.2; 16; 80; 400; 2,000; 10,000; 20,000) double pin-transferred (Dip Factor = 2) using the Kalypsys (Wako USA) pintool equipped with a 1536 pinhead for a final concentration range of 7.32 nM - 114 uM. 2b; 10 mM Aurintricarboxylic Acid (Sigma A1895) (ATA, 8-point, n = 2, 1:2.5 dilution in column 2) double pin-transferred (Dip Factor = 2) using the Kalypsys (Wako USA) pintool equipped with a 1536 pinhead for a [final] range of 186 nM - 114 uM. 3; Room temperature incubation. 4; Dispense 1 uL of substrate mixture from the Kohli lab [4x] […] DJC20 and [4x] 250 nM DJC23 into columns 1 to 48 . 5; Room temperature incubation. 6; Dispense 4 uL of substrate mixture [2x] 250 mM NaOH into columns 1 to 48. 7; Centrifugation step to remove bubbles. 8; Room temperature incubation 9a; Fluorescence signal (column label AID) was read using the EnVision plate reader. Excitation filter = 540(8) nm, barcode = 311; Emission filter = 590(20) nm, barcode = 217; Mirror = D555, barcode = 405. […]
% is set by controls: 0 for no effect and ±100 for the full control effect; potency is the fitted concentration of half-maximal effect.

Single-stranded DNA cytosine deaminase (Homo sapiens), sequence (Q9GZX7 whole entry, looked up): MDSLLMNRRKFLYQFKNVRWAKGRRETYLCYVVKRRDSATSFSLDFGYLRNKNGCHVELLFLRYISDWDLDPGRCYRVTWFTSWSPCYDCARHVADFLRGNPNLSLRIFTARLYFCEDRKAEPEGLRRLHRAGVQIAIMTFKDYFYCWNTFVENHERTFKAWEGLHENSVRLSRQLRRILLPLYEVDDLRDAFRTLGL

| SMILES | Potency | activity change, negative = inhibition |
| --- | --- | --- |
| O=C1C(SCCO)=C(SCCO)C(=O)c2ccccc21 | 10 µM (active) |  |
| c1ccc(-c2ccccn2)nc1 |  | -1.28% (inactive) |
| CCCN(CC1CC1)c1nc(C)nc(Nc2c(Cl)cc(Cl)cc2Cl)c1Cl |  | 1.31% (inactive) |
| Nc1nc(SCc2ccc([N+](=O)[O-])cc2)c2ncn([C@@H]3O[C@H](CO)[C@@H](O)[C@H]3O)c2n1 |  | 10.5% (inactive) |
| N#C/C(=C\c1c[nH]c2ccccc12)C(=O)c1ccc(O)c(O)c1 |  | 1.16% (inactive) |
| S=C(S)OC1CC2CC1C1CCCC21 (stereo not given) |  | 4.73% (inactive) |
| O=C(O)[C@@H]1C[C@H](C(=O)O)N1 |  | 21.4% (inactive) |
| CNC(=O)[C@H]1O[C@@H](n2cnc3c(NCc4ccc(N)cc4)ncnc32)[C@H](O)[C@@H]1O |  | 95.2% (inactive) |
| COc1cc(C(O)CO)ccc1OS(=O)(=O)O (stereo not given) |  | 9.08% (inactive) |
| C[C@@H](NC(=O)/C(C#N)=C/c1ccc(O)c(O)c1)c1ccccc1 |  | 9.54% (inactive) |
| Nc1ncnc2c1ncn2[C@@H]1O[C@H](COP(=O)(O)CP(=O)(O)OP(=O)(O)O)[C@@H](O)[C@H]1O |  | 21.2% (inactive) |
| O=[N+]([O-])c1ccc2c(c1)S(=O)(=O)C=C2 |  | 8.9% (inactive) |
| Fc1ccc(C(OCCCc2cnc[nH]2)c2ccc(F)cc2)cc1 |  | -1.16% (inactive) |
| NCCSSCCN |  | 15.3% (inactive) |
| O=C1/C(=C/c2ccsc2)CC/C1=C\c1cccs1 |  | 19.1% (inactive) |
| CN(C)CCCO[C@@H]1[C@H]2OC(C)(C)O[C@H]2O[C@@H]1[C@H](O)CO |  | 15.7% (inactive) |
| CCCCCCCCCCCCCCCC(=O)OC(CC(=O)O)C[N+](C)(C)C (stereo not given) |  | 11.2% (inactive) |
| COC1=C(OC)C(=O)c2ccccc2C1=O | 50.1 µM (active) |  |
| NC[C@@H]1O[C@H](C23CC4CC(CC(C4)C2)C3)Cc2c1ccc(O)c2O |  | 30% (inactive) |
| COc1cc2c(CCNC(C)=O)c[nH]c2cc1Cl |  | 10.8% (inactive) |

| SMILES | Potency | activity change, negative = inhibition |
| --- | --- | --- |
| CCCn1c(=O)c2[nH]c(-c3ccc(OCC(=O)NCCN)cc3)nc2n(CCC)c1=O |  | 39.1% (inactive) |
| CCc1c(C(=O)NCCc2ccc(N3CCCCC3)cc2)[nH]c2ccc(Cl)cc12 |  | 15.1% (inactive) |
| CCCCCCCCCCCCCCCCCC(=O)OC(CC(=O)O)C[N+](C)(C)C (stereo not given) |  | -1.84% (inactive) |
| CCCC1(C)C(C#N)(C#N)C1(C#N)C#N |  | 16.9% (inactive) |
| CC1OC1P(=O)(O)O (stereo not given) |  | 0.788% (inactive) |
| CN1CCc2ccccc2Cc2[nH]c3ccccc3c2CC1 |  | 112% (inactive) |
| OCC1O[C@H]([S-])[C@H](O)[C@@H](O)[C@@H]1O.[Au+] (stereo not given in full) | 12.6 µM (active) |  |
| COc1cc(SC)ccc1C(=O)N1CCC(Cc2ccccc2)CC1 |  | -12.3% (inactive) |
| CN(C)CCC(c1ccc(Cl)cc1)c1ccccn1 (stereo not given) |  | 12.9% (inactive) |
| CC(C)(C)c1ccc(S(=O)(=O)/C=C/C#N)cc1 |  | 16.8% (inactive) |
| O=C1NC(=O)/C(=C/c2ccc3nccnc3c2)S1 |  | 24.1% (inactive) |
| CCCCCCCC/C=C\CCCCCCCC(=O)NCCO |  | -1.69% (inactive) |
| CCOC(=O)N1CCN(/[N+]([O-])=N/Oc2ccc([N+](=O)[O-])cc2[N+](=O)[O-])CC1 |  | 20.2% (inactive) |
| O=c1[nH]c2cc(C(F)(F)F)ccc2n1-c1cc(C(F)(F)F)ccc1O |  | 11.6% (inactive) |
| CN1CCc2cc(O)c(O)cc2C(c2ccccc2)C1 (stereo not given) |  | 29.5% (inactive) |
| C[N+](C)(C)CCOP(=O)(O)OP(=O)([O-])OC[C@H]1O[C@@H](n2ccc(N)nc2=O)[C@H](O)[C@@H]1O |  | 19.3% (inactive) |
| CC[C@@H](C)[C@H]1O[C@]2(CC[C@H]1C)C[C@@H]1C[C@@H](CC=C(C)[C@@H](O[C@H]3C[C@H](OC)[C@@H](O[C@H]4C[C@H](OC)[C@@H](O)[C@H](C)O4)[C@H](C)O3)[C@@H](C)C=CC=C3CO[C@@H]4[C@H](O)C(C)=C[C@@H](C(=O)O1)[C@]34O)O2 |  | -8.82% (inactive) |
| O=C(c1ccc(Cl)cc1)N1CCN(c2ccc([N+](=O)[O-])c3ncccc23)CC1 |  | 83.3% (inactive) |
| CN(C)c1nc2c(Br)c(Br)c(Br)c(Br)c2[nH]1 |  | 8.37% (inactive) |
| C=CC(=O)c1ccc(CCCCCC)cc1 |  | 3.8% (inactive) |
